Test [1] in a line: APR_HepG2_CellLoss_72hr: Apredica 72-hour HepG2 Assay for Cell Loss (AID 2282915). The settings on record: high-content imaging. A digest of the protocol:
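Cell number comes from Hoechst 33342-labelled nuclei, imaged at 20x after 3.7% formaldehyde fixation. Dosing was 0.39–200 uM, ten concentrations in duplicate, 0.5% DMSO final, for 72 h. Bidirectional fit relative to DMSO baseline.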

The nature of test [2]: APR_HepG2_P-H2AX_72hr: Apredica 72-hour HepG2 Assay for H2AX Phosphorylation (AID 2282916).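 Note: phospho-histone H2A.x immunostain intensity per cell marking DNA damage.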 As to conditions: imaging, actives raise or lower the signal. In outline: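 HepG2; cpd 0.39–200 uM ×10 conc, duplicates; 0.5% DMSO; 72 hr. Fix 3.7% formaldehyde 30 min RT, 0.5% Triton X-100 10 min. Anti-phospho-H2A.x 1:200 + Hoechst 2 ug/mL, 60 min RT; ArrayScan imaging.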
Test [3] in a line: APR_HepG2_MitoMembPot_72hr: Apredica 72-hour HepG2 Assay for Mitochondrial Membrane Potential (AID 2282917). The settings on record: imaging, actives raise or lower the signal. A digest of the protocol: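 Membrane potential read by MitoTracker Red CMXRos (250 nM, 30 min, pre-fixation) fluorescence imaging of HepG2 after 72 hr exposure. Ten concentrations, 0.39–200 uM, duplicate wells, 0.5% DMSO; fitted in both directions against DMSO baseline.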

A short description of test [4]: APR_HepG2_MitoticArrest_72hr: Apredica 72-hour HepG2 Assay for Mitotic Arrest (AID 2282918). The settings on record: high-content imaging, actives raise or lower the signal. A digest of the protocol: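 Read-out is phospho-histone H3 immunofluorescence with Hoechst nuclear segmentation, imaged at 20x. Human HepG2 liver cells received ten concentrations (0.39–200 uM, final DMSO 0.5% v/v) for 72 hr before fixation. Gain or loss of signal was fitted relative to DMSO.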

A short description of test [5]: APR_HepG2_MicrotubuleCSK_72hr: Apredica 72-hour HepG2 Assay for Microtubule CSK Stabilty (AID 2282919). As to conditions: HepG2 microtubule cytoskeleton, high-content imaging, actives raise or lower the signal. In outline: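 Read-out is tubulin fluorescence intensity from high-content imaging of HepG2 cells, with nuclei identified by Hoechst 33342. Treatment lasts 72 h at 0.39–200 uM, and curves are fitted bidirectionally against the DMSO negative control.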

Test [6] in a line: APR_HepG2_P-H2AX_24hr: Apredica 24-hour HepG2 Assay for H2AX Phosphorylation (AID 2282920). As to conditions: high-content imaging, actives raise or lower the signal. A digest of the protocol: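 HepG2, 24 hr, cpd 0.39–200 uM (10 conc, duplicate), DMSO 0.5% v/v final. Fix 3.7% formaldehyde, Triton X-100 permeabilize, anti-phospho-H2A.x 1:200 + Hoechst 2 ug/mL. Imaged, bidirectional fit vs DMSO.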

A short description of test [7]: APR_HepG2_StressKinase_72hr: Apredica 72-hour HepG2 Assay for Stress Kinase (AID 2282921). As to conditions: HepG2 stress kinase (phospho-c-Jun) imaging, actives raise or lower the signal. A digest of the protocol: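 Dose 0.39–200 uM (10 pts, duplicate), 0.5% DMSO; 72 h; fix 3.7% formaldehyde 30 min RT; Triton permeabilize; anti-phospho-c-Jun/Cy3 + Hoechst 60 min RT; image 20x; fit gain/loss vs DMSO.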

Test [8] in a line: APR_HepG2_p53Act_72hr: Apredica 72-hour HepG2 Assay for p53 Activation (AID 2282923).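 Note: average cellular p53 protein immunofluorescence intensity in HepG2 cells.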 The settings on record: high-content imaging, actives raise or lower the signal. A digest of the protocol:
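10-pt conc. 0.39–200 uM, duplicate, 0.5% DMSO; 72 hr exposure; 3.7% formaldehyde fix, 0.5% Triton perm; sheep anti-p53/Cy5 + Hoechst; ArrayScan 20x, 6 images/well; gain/loss fit vs DMSO.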

Test [9] is described as follows: APR_HepG2_MitoMass_72hr: Apredica 72-hour HepG2 Assay for Mitochondrial Mass (AID 2282924).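 Note: MitoTracker Red CMXRos stain intensity per cell imaged as mitochondrial mass.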 The settings on record: high-content imaging, actives raise or lower the signal. A digest of the protocol:
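HepG2, 72 hr cmpd, 10 conc 0.39–200 uM in dup, DMSO 0.5% v/v. MitoTracker Red CMXRos 250 nM 30 min pre-fix; formaldehyde 3.7% fix 30 min RT. HCS imaging, gain/loss fit vs DMSO.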

Test [10] can be described thus: APR_HepG2_StressKinase_24hr: Apredica 24-hour HepG2 Assay for Stress Kinase (AID 2282922). As to conditions: HepG2 stress kinase (phospho-c-Jun) imaging, actives raise or lower the signal. In outline: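 HepG2, 24 hr dosing, 0.39–200 uM in duplicate, 0.5% DMSO; formaldehyde fix (3.7%), 0.5% Triton X-100; anti-phospho-c-Jun + Cy3 secondary, Hoechst counterstain; ArrayScan imaging; bidirectional curve fit vs DMSO baseline.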

The source of these data is PubChem BioAssay (EPA / NIEHS).

Molecules are shown by their SMILES. Active and inactive are the calls of the source. Rule for the calls: active = hit-call score of the fitted dose curve at least 0.9, where 1 is the maximum; inactive = score below 0.9.

Turning to `COc1ccc(-c2ccccc2)cc1NNC(=O)OC(C)C`, the compound was classed as inactive in [1], in test [2], in test [3], in [4], in [5] and in [6]. Also, the call in test [7], in test [8] and in [9] was inactive.

The term AC50 denotes the midpoint of the concentration-response curve, whichever way the signal moves. As for `CC(C)Oc1cccc(NC(=O)c2ccccc2C(F)(F)F)c1`, the values for the AC50 in test [1] and in test [5] were 131 µM (active) and 100 µM (active), respectively. The compound was classed as inactive in test [2], in [3], in [4], in test [6], in [7] and in test [8]. In addition, in [9], the call was inactive.

As for `CC(C)N1C(=O)c2ccccc2NS1(=O)=O`, the result in [1], in [2], in test [3], in [4], in test [5] and in test [6] was inactive. In addition, the compound was classed as inactive in test [7], in test [8] and in test [9].

For `COP(=O)(OC)O/C(C)=C/C(=O)N(C)C`, the compound was classed as inactive in [1], in [2], in test [3], in [4], in [5] and in test [6]. Further, the call in test [7], in test [8] and in test [9] was inactive.

For the compound `CNC(=O)Oc1cccc2ccccc12`, the AC50 in test [1] is 102 µM (active); in [2], 97.3 µM (active); in [3] it was 76.9 µM (active); in test [6] it was 102 µM (active); in [9], 36 µM (active). The compound was called inactive in test [4], in test [5], in test [7] and in [8].

Regarding `CC1(C)CON(Cc2ccccc2Cl)C1=O`, the compound was classed as inactive in [1], in test [2], in [3], in [4], in [5] and in test [6]. The compound was classed as inactive in [7], in test [10], in test [8] and in [9].

With `CC1(C)C(C(=O)OC(C#N)c2cccc(Oc3ccccc3)c2)C1(C)C` (stereo unspecified), the AC50 in test [1] is 70.3 µM (active); in test [5] it was 100 µM (active). The call in test [2], in [3], in [4], in test [6], in test [7] and in test [8] was inactive. Also, the result in test [9] was inactive.

Take `C=CCOC(=O)C(C)(C)OC(=O)c1cc(-n2c(=O)cc(C(F)(F)F)n(C)c2=O)ccc1Cl`: the AC50 in test [1] is 97.7 µM (active); in test [3], 65.2 µM (active); in test [4], 90.1 µM (active); in test [5] it was 100 µM (active). Moreover, the call in test [2], in [6], in [7], in test [8] and in test [9] was inactive.

`CN/C(=N\[N+](=O)[O-])NCc1cnc(Cl)s1`: the compound was called inactive in [1], in [2], in test [3], in test [4], in test [5] and in [6]. Also, the compound was called inactive in test [7], in test [8] and in test [9].

Consider `CCCCC(O)(Cn1cncn1)c1ccc(Cl)cc1Cl` (stereo unspecified), for which the AC50 is 74.4 µM (active) in test [1], 109 µM (active) in [6], 122 µM (active) in test [7] and 120 µM (active) in test [8]. Further, the compound was called inactive in test [2], in [3], in [4], in test [5] and in test [9].

Regarding `CCCCC(C#N)(Cn1cncn1)c1ccc(Cl)cc1` (stereo unspecified), in test [1], the AC50 was 103 µM (active). Also, the result in test [2], in test [3], in test [4], in test [5], in test [6] and in [7] was inactive. Further, the outcome in test [8] and in [9] was inactive.

In the case of `CSC(=O)c1c(C(F)F)nc(C(F)(F)F)c(C(=O)SC)c1CC(C)C`, the AC50 in test [1] was 73.9 µM (active); in test [4], 67.7 µM (active); in test [5] it was 64.6 µM (active). Further, the compound was called inactive in test [2], in test [3], in test [6], in test [7], in test [10] and in test [8]. Also, the outcome in test [9] was inactive.

Consider `CCN(CC)C(=O)C(C)Oc1cccc2ccccc12` (stereo unspecified), for which, in [1], the AC50 was 77.6 µM (active). Moreover, the compound was classed as inactive in test [2], in [3], in test [4], in test [5], in test [6] and in test [7]. Further, the outcome in test [10], in test [8] and in test [9] was inactive.

Consider `Cc1c(COC(=O)[C@@H]2[C@H](/C=C(\Cl)C(F)(F)F)C2(C)C)cccc1-c1ccccc1`, for which the compound was classed as inactive in test [1], in test [2], in [3], in test [4], in [5] and in test [6]. For the same compound, the compound was classed as inactive in [10], in test [8] and in [9].

Turning to `CC(C)Nc1nc(Cl)nc(NC(C)C)n1`, the compound was classed as inactive in test [1], in [2], in [3], in test [4], in test [5] and in test [6]. Moreover, the outcome in test [7], in test [8] and in [9] was inactive.

As to `Cn1c(-c2ccccc2)cc(-c2ccccc2)[n+]1C`, the result in test [1], in test [2], in [3], in test [4], in [5] and in test [6] was inactive. Besides, the compound was called inactive in test [7], in [8] and in test [9].

For the compound `CNC(=O)N(C)c1nnc(C(C)(C)C)s1`, the compound was called inactive in test [1], in [2], in [3], in test [4], in test [5] and in [6]. For the same compound, the result in [7], in test [8] and in test [9] was inactive.
